# Records with an inconclusive call do not appear. Where a call stands in place of a potency, no number is given. Calls of active or inactive are those of the source. Unless noted, calls come from the whole dose curve; as a rule, active = well fitted curve in the direction sought with a large enough effect; inconclusive = small, poorly fitted or top-dose-only effect, or another doubt; inactive = no such curve, though single readings can be large; an effect the other way counts as inactive or inconclusive.
# Legend:
# [1] = Primary qHTS for small molecule stabilizers of the endoplasmic reticulum resident proteome: Secreted ER Calcium Modulated Protein (SERCaMP) assay (AID 1508630)
# In short: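 GLuc-SERCaMP-expressing SH-SY5Y cells, pretreated 16 h with compound, are challenged with thapsigargin to empty ER calcium stores; after 4 h, coelenterazine is added directly to the medium and luminescence is imaged.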
# [2] = target: Lysosomal acid glucosylceramidase (Homo sapiens) (UniProt P04062); experiment: Glucocerebrosidase-p2 (AID 348; in the data active = potency below about 10 µM; note: potency is the fitted concentration of half-maximal effect); settings: purified GBA, blue fluorogenic substrate, 40 min
# In short: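 Compounds titrated from 0.6 nM upwards against 0.2 nM enzyme in pH 5.9 citric acid/KH2PO4, taurocholate, tween-20; blue fluorogenic substrate 80 uM, 40 min room temperature, stopped and read Ex 365/Em 440 for AC50.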
# [3] = NFAT Signaling Pathway (AID 444; active = well fitted curve in either direction with a large enough effect, not every such curve was filed as active;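 note: carbachol stimulus at about its EC50 of 1 µM final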); settings: Jurkat NFAT-bla M1, carbachol, beta-lactamase ratio, 5 h; at 7.69 µM (top of the series) unless noted
# In short: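 Jurkat cells with NFAT-driven β-lactamase reporter and co-expressed M1 receptor, stimulated with carbachol (final 1 uM, ~EC50), compound titration, 5 h at 37 °C. CCF4 loaded 1 h at RT; 460/530 nm ratio gave %activity and AC50.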
# [4] = target: Glucocorticoid receptor (Homo sapiens) (UniProt P04150); experiment: GR-GFP Redistribution (AID 450;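 active = compounds whose dose series gives a full or clear partial fitted curve of increased nuclear translocation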; note: potency is the fitted concentration of half-maximal effect); settings: U2OS GR-GFP nuclear translocation, laser cytometry, 2 h
# [5] = target: Glucocorticoid receptor (Homo sapiens) (UniProt P04150); experiment: GR-EFC Redistribution (AID 451; calls by dose curve; note: potency is the fitted concentration of half-maximal effect); settings: CHO-K1 GR-EFC translocation, beta-gal luminescence, 2 h
# In short: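 CHO-K1 cells expressing nuclear EA and GR-ED fragments of b-gal; compounds titrated up to 46 uM final, 2 h at 37 C. GR nuclear translocation read as complemented b-gal luminescence after 1 h RT detection.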
# [6] = target: Mitogen-activated protein kinase 10 (Mus musculus) (UniProt Q61831); experiment: JNK3 AlphaScreen Assay (AID 530; active = well fitted curve in either direction with a large enough effect, not every such curve was filed as active;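 note: kinase came from lysate of stimulated human HepG2 cells; signal reports phosphorylation of biotinylated GST-cJun 1-79 at Ser73 with 10 µM ATP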)
# In short: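 qHTS format: compounds tested as titrations against IL-1beta/TNF-alpha-activated HepG2 lysate JNK3 with biotin-GST-cJun substrate and 10 uM ATP at room temperature. Loss of anti-phospho-cJun AlphaScreen signal indicates inhibition.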
# [7] = target: 3',5'-cyclic-AMP phosphodiesterase 4B (Homo sapiens) (UniProt Q07343); experiment: qHTS Assay for Inhibitors of PDE-IV (AID 607; active = well fitted activation curve with a large enough effect in the main read-out, with a control signal flat, not every such curve was filed as active)
# In short: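 ACTOne HEK293 cells carry a modified cAMP-gated CNG channel and express endogenous PDE4; plated 1000 cells/well, compounds up to 22.9 uM final. Membrane-potential dye fluorescence (ex 535/em 590) was read; parental cells received 10 uM forskolin + 100 uM RO 20-1724.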
# [8] = target: Cytochrome P450 3A4 (Homo sapiens) (UniProt P08684); experiment: qHTS Assay for Activators of Cytochrome P450 3A4 (AID 885); note: nearly all actives have a fitted effect of over 65% in size
# In short: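 20nM CYP3A4 + 25uM Luciferin-PPXE (=KM), 200mM KPO4; cpd 10 min RT; NADPH regen, 60 min RT; stop w/ detection buffer, 20 min; luminescence. Normalized to 57 uM ketoconazole.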
# [9] = AP1 Signaling Pathway (AID 357; active = well fitted curve in either direction with a large enough effect, not every such curve was filed as active;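 note: ME-180 reporter cells stimulated with EGF at its EC50 level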); settings: ME-180 AP-1-bla reporter, EGF-induced, beta-lactamase ratio, 5 h; at 7.69 µM (top of the series) unless noted
# In short: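 Cells are seeded overnight, exposed to compound titrations and an EC50 level of EGF for 5 hours at 37 °C, then loaded with CCF4 dye for 2.5 hours. Beta-lactamase activity under the AP-1 element is read as a blue/green ratio.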
# [10] = target: Cytochrome P450 1A2 (Homo sapiens) (UniProt P05177); experiment: p450-cyp1a2 (AID 410; calls by dose curve; note: potency is the fitted concentration of half-maximal effect)
# In short: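 Inhibition was calculated relative to 57 uM furafylline (full inhibition). The reaction used human CYP1A2 at 20nM with Luciferin-ME at its Km, 100uM, driven by an NADPH-regenerating system for 60 min at room temperature.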
# [11] = Stat Signaling Pathway (AID 446; active = well fitted curve in either direction with a large enough effect, not every such curve was filed as active;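 note: ME-180 cervical cancer cells given 40 pM IL-6 alongside compound; SIE-controlled beta-lactamase reporter measured as 460/530 nm FRET emission ratio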); settings: ME-180 SIE beta-lactamase reporter, IL-6 stimulated, 5 h; at 7.69 µM (top of the series) unless noted
# In short: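 ME-180 SIE-bla cells; overnight plating; cpd + IL-6 40 pM, 5 h, 37 C; LiveBLAzer 2.5 h RT; 460/530 nm emission ratio. Normalized to 300 pM IL-6 and 125 nM JAK inhibitor controls.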
# [12] = qHTS Assay for Lipid Storage Modulators (AID 1519; calls by dose curve); settings: Drosophila S3 cells, BODIPY lipid droplet/cell ratio, laser cytometry, cells loaded with oleic acid
# In short: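 Cells seeded at 5,000 per well were treated with compounds over a concentration series and loaded with oleic acid (400 uM, as added). Lipid droplet fluorescence (488 nm excitation, 500-530 nm channel) was read by laser-scanning cytometry and normalized to 20 uM Triacsin C.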
# [13] = target: Dual specificity protein kinase CLK4 (Homo sapiens) (UniProt Q9HAZ1); experiment: qHTS Assay for Inhibitors of CDC-like Kinase 4 (Kinase-Glo Assay) (AID 1770); note: nearly all actives have a fitted effect of over 65% in size
# In short: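 Clk4 25 nM, RS peptide 100 uM, ATP 1 uM, pH 7.5 Tris, 10 mM MgCl2, 2.5 mM DTT; 4.5 h RT; ATP depletion read by Kinase-Glo luminescence.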
# [14] = target: Dual specificity protein kinase CLK4 (Homo sapiens) (UniProt Q9HAZ1); experiment: qHTS Assay for Inhibitors of CDC-like Kinase 4 (ADP-Glo Assay) (AID 1771); note: nearly all actives have a fitted effect of over 70% in size
# In short: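 Kinase reaction: Clk4 at 25 nM, RS repeat peptide substrate at 100 uM, ATP at 1 uM, 1 hr, room temperature. Product ADP detected as luciferase signal via ADP-Glo.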
# [15] = target: Dual specificity protein kinase CLK4 (Homo sapiens) (UniProt Q9HAZ1); experiment: qHTS Assay for Inhibitors of CDC-like Kinase 4 (ADP-FP Assay) (AID 1795);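 note: recombinant human CLK4 phosphorylating RS repeat peptide at 1 µM ATP; nearly all actives have a fitted effect of over 60% in size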
# In short: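 Kinase activity was followed as ADP output, converted from fluorescence polarization with a calibration curve. Reactions ran one hour at low ATP (1 uM) with RS peptide substrate.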
# [16] = target: Ubiquitin carboxyl-terminal hydrolase 1 (Homo sapiens) (UniProt O94782); experiment: Inhibitors of USP1/UAF1: Pilot qHTS (AID 504865);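 note: rhodamine fluorescence freed from ubiquitin-rhodamine substrate followed over time; top concentration of the series differs between compounds; nearly all actives have a fitted effect of over 35% in size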
# In short: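 Enzyme-free wells gave the negative control, while test wells held 1nM USP1/UAF1 preincubated with compound for 15 min at room temperature. Ub-Rho at 150nM final started the reaction, and fluorescence at 480/540 nm was recorded kinetically.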
# [17] = target: Rap guanine nucleotide exchange factor 4 (Homo sapiens) (UniProt Q8WZA2); experiment: Confirmatory qHTS for antagonist of cAMP-regulated guanine nucleotide exchange factor 4 (EPAC2) (AID 1645885); note: nearly all actives have a fitted effect of over 25% in size
# Rap guanine nucleotide exchange factor 4 (Homo sapiens), sequence (Q8WZA2 whole entry, looked up): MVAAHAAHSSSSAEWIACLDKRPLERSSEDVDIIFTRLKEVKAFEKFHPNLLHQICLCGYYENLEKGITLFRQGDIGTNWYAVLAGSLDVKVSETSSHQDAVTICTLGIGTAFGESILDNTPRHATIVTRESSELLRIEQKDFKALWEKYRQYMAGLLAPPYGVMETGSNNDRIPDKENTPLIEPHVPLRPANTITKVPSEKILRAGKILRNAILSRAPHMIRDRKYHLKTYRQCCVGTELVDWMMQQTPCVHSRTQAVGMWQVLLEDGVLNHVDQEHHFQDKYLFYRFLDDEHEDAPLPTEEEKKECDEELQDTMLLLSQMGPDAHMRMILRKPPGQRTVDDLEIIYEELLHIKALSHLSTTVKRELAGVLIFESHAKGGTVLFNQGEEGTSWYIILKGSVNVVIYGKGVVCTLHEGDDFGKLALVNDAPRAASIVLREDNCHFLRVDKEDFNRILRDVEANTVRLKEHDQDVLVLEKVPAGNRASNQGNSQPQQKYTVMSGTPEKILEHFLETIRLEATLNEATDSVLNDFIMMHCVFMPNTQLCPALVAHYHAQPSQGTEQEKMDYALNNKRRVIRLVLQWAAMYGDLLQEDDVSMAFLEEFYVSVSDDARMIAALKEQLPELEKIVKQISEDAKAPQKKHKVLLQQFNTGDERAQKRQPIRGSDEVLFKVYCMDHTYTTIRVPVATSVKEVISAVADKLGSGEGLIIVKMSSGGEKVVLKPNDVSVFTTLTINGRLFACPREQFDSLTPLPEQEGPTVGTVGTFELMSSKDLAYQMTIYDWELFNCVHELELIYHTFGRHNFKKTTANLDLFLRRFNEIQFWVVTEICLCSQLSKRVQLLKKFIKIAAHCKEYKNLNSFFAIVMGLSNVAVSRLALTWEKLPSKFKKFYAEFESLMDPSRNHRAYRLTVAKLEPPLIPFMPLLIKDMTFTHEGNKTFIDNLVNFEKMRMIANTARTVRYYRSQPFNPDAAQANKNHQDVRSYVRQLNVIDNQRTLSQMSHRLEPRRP
# Lysosomal acid glucosylceramidase (Homo sapiens), sequence (P04062 whole entry, looked up): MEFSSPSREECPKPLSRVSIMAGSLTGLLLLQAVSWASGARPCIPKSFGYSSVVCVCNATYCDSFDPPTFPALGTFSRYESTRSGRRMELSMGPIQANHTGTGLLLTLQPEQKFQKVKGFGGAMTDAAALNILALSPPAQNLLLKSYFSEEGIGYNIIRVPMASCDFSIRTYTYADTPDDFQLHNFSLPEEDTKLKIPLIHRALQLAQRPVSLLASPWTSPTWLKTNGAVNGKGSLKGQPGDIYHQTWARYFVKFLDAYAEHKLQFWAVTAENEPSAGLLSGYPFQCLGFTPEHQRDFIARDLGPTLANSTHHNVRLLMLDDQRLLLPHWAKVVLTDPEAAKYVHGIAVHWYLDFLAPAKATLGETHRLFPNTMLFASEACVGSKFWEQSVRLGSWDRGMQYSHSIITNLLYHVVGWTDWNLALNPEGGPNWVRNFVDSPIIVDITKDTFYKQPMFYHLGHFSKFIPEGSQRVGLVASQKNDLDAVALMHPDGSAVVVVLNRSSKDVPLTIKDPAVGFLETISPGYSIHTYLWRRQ
# Glucocorticoid receptor (Homo sapiens), sequence (P04150 whole entry, looked up, the tested form may be a part): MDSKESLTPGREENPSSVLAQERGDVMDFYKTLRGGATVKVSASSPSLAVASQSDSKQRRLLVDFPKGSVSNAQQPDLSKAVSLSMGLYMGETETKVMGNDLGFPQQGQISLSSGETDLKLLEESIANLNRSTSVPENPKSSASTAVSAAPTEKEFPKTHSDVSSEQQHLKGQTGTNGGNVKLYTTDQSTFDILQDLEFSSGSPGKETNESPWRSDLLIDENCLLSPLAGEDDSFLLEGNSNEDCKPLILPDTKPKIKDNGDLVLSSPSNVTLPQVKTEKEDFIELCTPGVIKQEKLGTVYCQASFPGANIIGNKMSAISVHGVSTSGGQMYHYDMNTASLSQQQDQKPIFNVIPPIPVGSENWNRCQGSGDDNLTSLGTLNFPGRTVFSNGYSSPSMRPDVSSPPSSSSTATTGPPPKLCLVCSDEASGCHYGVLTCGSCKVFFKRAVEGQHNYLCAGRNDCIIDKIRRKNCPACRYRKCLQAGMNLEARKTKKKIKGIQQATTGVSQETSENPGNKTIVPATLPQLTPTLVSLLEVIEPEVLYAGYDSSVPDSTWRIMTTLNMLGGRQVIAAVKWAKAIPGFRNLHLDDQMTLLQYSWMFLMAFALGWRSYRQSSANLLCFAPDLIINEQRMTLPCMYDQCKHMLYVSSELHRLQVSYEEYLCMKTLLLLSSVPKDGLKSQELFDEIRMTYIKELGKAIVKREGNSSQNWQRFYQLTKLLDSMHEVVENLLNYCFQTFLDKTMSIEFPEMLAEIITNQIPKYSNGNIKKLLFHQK
# Dual specificity protein kinase CLK4 (Homo sapiens), sequence (Q9HAZ1 whole entry, looked up): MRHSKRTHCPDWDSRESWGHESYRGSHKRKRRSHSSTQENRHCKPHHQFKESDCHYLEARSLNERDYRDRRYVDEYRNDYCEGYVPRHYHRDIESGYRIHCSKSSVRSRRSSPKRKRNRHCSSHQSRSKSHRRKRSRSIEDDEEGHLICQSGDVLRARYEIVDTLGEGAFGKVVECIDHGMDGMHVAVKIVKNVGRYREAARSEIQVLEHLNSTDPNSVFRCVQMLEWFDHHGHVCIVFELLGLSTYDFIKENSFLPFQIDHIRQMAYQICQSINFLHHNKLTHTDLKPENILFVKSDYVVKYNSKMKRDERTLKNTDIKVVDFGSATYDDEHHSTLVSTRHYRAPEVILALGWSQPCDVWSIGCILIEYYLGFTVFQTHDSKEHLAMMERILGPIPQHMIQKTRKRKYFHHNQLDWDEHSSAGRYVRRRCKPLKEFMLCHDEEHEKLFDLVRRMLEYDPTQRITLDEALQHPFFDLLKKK
# Cytochrome P450 1A2 (Homo sapiens), sequence (P05177 whole entry, looked up): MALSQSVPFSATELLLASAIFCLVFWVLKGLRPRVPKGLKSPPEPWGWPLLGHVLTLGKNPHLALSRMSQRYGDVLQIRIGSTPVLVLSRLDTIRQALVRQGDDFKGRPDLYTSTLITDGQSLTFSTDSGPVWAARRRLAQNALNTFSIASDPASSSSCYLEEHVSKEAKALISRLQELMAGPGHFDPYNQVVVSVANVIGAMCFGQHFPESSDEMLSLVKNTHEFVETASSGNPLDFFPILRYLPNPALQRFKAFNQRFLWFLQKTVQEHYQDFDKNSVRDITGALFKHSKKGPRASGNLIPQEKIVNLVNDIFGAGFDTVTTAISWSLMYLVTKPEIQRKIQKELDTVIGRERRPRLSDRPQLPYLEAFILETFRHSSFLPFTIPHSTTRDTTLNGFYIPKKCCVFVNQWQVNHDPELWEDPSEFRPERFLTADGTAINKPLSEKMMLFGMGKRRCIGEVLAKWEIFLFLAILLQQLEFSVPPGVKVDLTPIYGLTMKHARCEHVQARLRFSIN
# Cytochrome P450 3A4 (Homo sapiens), sequence (P08684 whole entry, looked up): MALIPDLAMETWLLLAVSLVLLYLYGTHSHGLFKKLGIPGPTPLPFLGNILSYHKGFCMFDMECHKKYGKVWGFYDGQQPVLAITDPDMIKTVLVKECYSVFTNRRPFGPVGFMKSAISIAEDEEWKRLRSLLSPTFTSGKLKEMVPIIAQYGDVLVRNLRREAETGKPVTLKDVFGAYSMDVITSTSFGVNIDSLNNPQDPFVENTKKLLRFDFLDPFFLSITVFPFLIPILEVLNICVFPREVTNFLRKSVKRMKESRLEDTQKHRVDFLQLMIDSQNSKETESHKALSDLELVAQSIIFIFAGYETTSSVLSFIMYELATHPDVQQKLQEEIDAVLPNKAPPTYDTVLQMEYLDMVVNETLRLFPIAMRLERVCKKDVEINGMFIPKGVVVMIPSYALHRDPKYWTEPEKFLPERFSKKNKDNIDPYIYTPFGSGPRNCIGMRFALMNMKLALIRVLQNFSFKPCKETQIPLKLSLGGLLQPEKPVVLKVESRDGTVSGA
# 3',5'-cyclic-AMP phosphodiesterase 4B (Homo sapiens), sequence (Q07343 whole entry, looked up): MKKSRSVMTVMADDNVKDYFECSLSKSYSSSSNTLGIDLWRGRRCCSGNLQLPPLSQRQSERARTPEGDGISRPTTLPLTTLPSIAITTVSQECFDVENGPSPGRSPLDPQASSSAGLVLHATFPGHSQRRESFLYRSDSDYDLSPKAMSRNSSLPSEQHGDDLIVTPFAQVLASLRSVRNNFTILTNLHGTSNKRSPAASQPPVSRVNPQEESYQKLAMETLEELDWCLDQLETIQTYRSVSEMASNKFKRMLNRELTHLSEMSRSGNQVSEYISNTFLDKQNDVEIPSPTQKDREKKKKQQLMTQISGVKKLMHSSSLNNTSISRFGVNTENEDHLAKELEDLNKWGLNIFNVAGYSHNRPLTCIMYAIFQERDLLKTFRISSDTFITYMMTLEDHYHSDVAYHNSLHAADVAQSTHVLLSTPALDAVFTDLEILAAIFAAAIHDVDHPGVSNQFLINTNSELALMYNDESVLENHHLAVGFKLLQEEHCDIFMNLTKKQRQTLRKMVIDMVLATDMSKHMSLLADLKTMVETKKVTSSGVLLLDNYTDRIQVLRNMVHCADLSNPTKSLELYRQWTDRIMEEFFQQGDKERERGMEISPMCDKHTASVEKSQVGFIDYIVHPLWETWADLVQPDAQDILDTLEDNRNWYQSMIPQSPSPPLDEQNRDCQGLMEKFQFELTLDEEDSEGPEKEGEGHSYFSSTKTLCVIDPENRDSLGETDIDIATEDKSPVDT
smiles,measurement,setting,value
COc1cc(C/C=C\c2ccccc2)c(OC)cc1O,Potency,[1],inactive
COc1cc2c(cc1OC)-c1cc3cc(OC)c(OC)cc3c(=O)n1CC2,Potency,[1],inactive
COc1c2c(cc3c1C(c1c(O)c4ccccc4oc1=O)N(C)CC3)OCO2 (configuration not stated),Potency,[1],inactive
C/C(Nc1ccc2oc(=O)ccc2c1)=C1/C(=O)CC2[C@@H]1C2(C)C (some centres not stated),Potency,[1],inactive
O=C(O)C1CCC[C@@H]2[C@@H]3CC(CN12)[C@@H]1CCCCN1C3 (some centres not stated),Potency,[1],inactive
COc1c(O)cc2c(=O)oc3c(OC)c(O)cc4c(=O)oc1c2c34,Potency,[1],inactive
CCCCCCCCCCCCCCCC(=O)C1=C(O)C(CO)OC1=O (configuration not stated),Potency,[1],inactive
N#CCCn1c(=O)c(CCc2ccccc2)nc2cnc(Oc3cccc(Cl)c3)nc21,Potency,[2],> 11.4 µM (inactive)
same,"activity change, negative = inhibition",[3],-8.5% (inactive)
same,Potency,[4],> 9.22 µM (inactive)
same,Potency,[5],> 46 µM (inactive)
same,outcome,[6],inactive
same,Potency,[7],inactive
same,Potency,[8],inactive
COc1ccc(-n2c(=O)cnc3cnc(N4CCNCC4)nc32)cc1,Potency,[2],> 11.4 µM (inactive)
same,"activity change, negative = inhibition",[9],-7.32% (inactive)
same,Potency,[10],12.6 µM (active)
same,"activity change, negative = inhibition",[3],0.78% (inactive)
same,"activity, negative = inhibition",[11],-6.65% (inactive)
same,Potency,[4],> 9.22 µM (inactive)
same,Potency,[5],> 46 µM (inactive)
same,outcome,[6],inactive
same,Potency,[7],inactive
CC(=O)[C@@]1(O)[C@H](O)CC2C3CCC4CC(O)CC[C@]4(C)C3CC[C@@]21C (some centres not stated),Potency,[1],inactive
O=C(O)c1c(C(=O)O)c2ccccc2[nH]c1=O,Potency,[1],inactive
COc1cc2oc(=O)c3c4c(cc5ccc(c1CCN(C)C)c2c53)OCO4,Potency,[1],inactive
C=C1C[C@]23C[C@@]1(O)CC[C@H]2[C@@]12C=C[C@H](O)C(C)(C(=O)O1)[C@H]2[C@@H]3CC(=O)O,Potency,[1],inactive
CC(=O)OC[C@@]12C(=O)[C@@H](O)[C@@H](C)[C@]3(C[C@@H](c4ccoc4)O[C@@H]3OC(C)=O)[C@H]1CCC[C@]21CO1,Potency,[1],inactive
Cn1c(=O)c(-c2ccccc2)c(O)c2ccccc21,Potency,[1],inactive
C=CC(C)(O)CC1[C@@]2(C)CCCC(C)(C)C2CC[C@]1(C)O (some centres not stated),Potency,[1],inactive
C[C@@H]1CC[C@H]2[C@H](C)[C@H]3CC[C@H]4C5[C@@H](O)CC6=CC(=O)CC[C@]6(C)[C@H]5C[C@H]4C3C(=O)N2C1 (some centres not stated),Potency,[1],inactive
CC1CCC(C(C)[C@H]2CCC3C4CC(=O)C5C[C@@H](O)CC[C@]5(C)C4CC[C@@]32C)=NC1 (some centres not stated),Potency,[1],inactive
CC1=C(C(N)=O)N2C(=O)[C@@H](NC(=O)Cc3ccccc3)C2SC1 (some centres not stated),Potency,[1],inactive
COc1cc2c(cc1OC)C(C(=O)c1ccc(OC)c(OC)c1O)=NCC2,Potency,[1],inactive
COc1ccc2c(c1OC)C(=O)N1c3ccccc3C(=O)OC21 (configuration not stated),Potency,[1],inactive
COc1cc2c(cc1OC)C(c1c[nH]c3ccccc13)NCC2 (configuration not stated),Potency,[1],inactive
C[C@H]1CC[C@@H]2N(C1)C[C@H]1[C@@H]3C[C@H]4[C@@H](C/C(=N\O)[C@H]5C[C@@H](O)CC[C@@]54C)[C@@H]3CC[C@H]1[C@]2(C)O,Potency,[1],inactive
O=C1CCCC2[C@@H]3CCC[N@+]4([O-])CCC[C@H](CN12)C34 (some centres not stated),Potency,[1],inactive
COC(=O)[C@H]1Cc2c([nH]c3ccccc23)CN1C(=O)COc1ccc2c(C)cc(=O)oc2c1,Potency,[1],inactive
COc1cc2c(cc1OC)OC(C)(C)C=C2,Potency,[1],inactive
C/C=C/c1ccc(OC(C)[C@@H](O)c2ccc(O)c(OC)c2)c(OC)c1 (some centres not stated),Potency,[1],inactive
C[n+]1ccc(/C=C/c2ccc3ccccc3c2)cc1,Potency,[1],inactive
COc1ccc([C@H]2c3cc(OC)c(OC)cc3C[C@@H](C)[C@@H]2C)cc1OC,Potency,[1],inactive
CC(C)(O)[C@@H]1CCC[N+]2(C)CCCC[C@H]12 (some centres not stated),Potency,[1],inactive
c1cnc2c(-c3nccc4c3[nH]c3ccccc34)cccc2c1,Potency,[1],inactive
O=C(O)c1ccccc1-c1oc2cc(O)ccc2c(=O)c1Oc1ccccc1,Potency,[1],inactive
COC(=O)N1c2ccccc2C23[C@@H]4CN5CCC[C@]6(CCC12C(O)(C6)C4=O)[C@H]53,Potency,[1],inactive
COc1ccc([C@@H](C)C(=O)c2ccc(O)cc2O)cc1,Potency,[1],inactive
COc1ccc([C@@H]2[C@@H](O)[C@H](O)[C@@H](C)N2C)cc1OC,Potency,[1],inactive
CC(=O)O[C@@H]1CC2C(C)(C)C(=O)C=C[C@]2(C)C2CC[C@]3(C)C(=CC[C@H]3C3CO[C@@H](C(C)(C)O)[C@H](O)C3)[C@@]21C (some centres not stated),Potency,[1],inactive
OCC1=CC[N+]2(Cc3ccccc3)CCC(O)[C@@H]12 (some centres not stated),Potency,[1],inactive
C[C@@H]1C(=O)CC2C(C)(C)CCC[C@]2(C)[C@@]1(O)CCc1ccoc1 (some centres not stated),Potency,[1],inactive
COc1cc2c(cc1OC)C1N(CC2)C(=O)CCC12C(=O)CCCC2=O (configuration not stated),Potency,[1],inactive
CC(C)C1=CC2=CC[C@H]3[C@](C)(C(=O)O)CCC[C@]3(C)C2CC1 (some centres not stated),Potency,[1],inactive
CN(C)c1ncc2nc(-c3cccs3)c(=O)n(C[C@H]3CCCO3)c2n1,Potency,[2],> 11.4 µM (inactive)
same,"activity change, negative = inhibition",[9],-15.4% (inactive)
same,Potency,[10],1.58 µM (active)
same,"activity change, negative = inhibition",[3],12.3% (inactive)
same,"activity, negative = inhibition",[11],1.25% (inactive)
same,Potency,[4],> 9.22 µM (inactive)
same,Potency,[5],> 46 µM (inactive)
same,outcome,[6],inactive
same,Potency,[8],inactive
same,"activity change, negative = inhibition",[12]; at 57.5 µM (top of the series),4.26% (inactive)
same,max response,[12]; measured here: cell count channel max response,14.9%
same,max response,[12]; measured here: lipid channel max response,17.7%
same,Potency,[13],inactive
same,Potency,[14],inactive
same,Potency,[15],inactive
same,Potency,[16],inactive
same,Potency,[1],inactive
same,Potency,[17],inactive
